Common to all, as to test: PBM binding z-score (relative to random genomic background probes); higher = stronger binding; sequences stand for … in GC…GCGATTGACAGCGTAGAATGAAGG
The subject of test [1] is FXR:RXRa (NR concentration 270 nM, RXRa partner concentration 90 nM). Summed up: (§1)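 Binding z-scores were set against random background probes. The data came from custom Agilent 4×180K protein-binding microarrays carrying double-stranded probes with 34-nt variable regions, incubated 1 h with ligand-free nuclear receptor dimers. Partner-specific antibodies detected binding, and scanned fluorescence was regression-normalized.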

The subject of test [2] is LXRa:RXRa (NR concentration 270 nM, RXRa partner concentration 90 nM). In short, it runs like this:
as §1

Test [3] has as its system LXRa homodimer (NR concentration 270 nM). In short, it runs like this: as §1
Test [4] has as its system LXRb:RXRa (NR concentration 270 nM, RXRa partner concentration 90 nM). Summed up: as §1
Test [5] has as its system LXRb homodimer (NR concentration 270 nM). Summed up:
as §1

In test [6] the test system is PPARa:RXRa (NR concentration 270 nM, RXRa partner concentration 90 nM). In short, it runs like this:
as §1

Test [7] deals with PPARg:RXRa (NR concentration 180 nM, RXRa partner concentration 90 nM). Summed up:
as §1

Test [8] concerns PPARg:RXRa 270nM:90nM, anti-RXR (NR concentration 270 nM, RXRa partner concentration 90 nM). In short, it runs like this: as §1
The test system of test [9] is PPARg:RXRa 30nM:10nM, anti-RXR (NR concentration 30 nM, RXRa partner concentration 10 nM). In short, it runs like this: as §1
Test [10] concerns PPARg:RXRa 90nM:30nM, anti-RXR (NR concentration 90 nM, RXRa partner concentration 30 nM). In short, it runs like this: as §1
In test [11] the test system is PPARg:RXRa DBDmut IVT, anti-RXR (DBD mutation: RXRa K156A/R161A, NR concentration 270 nM, RXRa partner concentration 90 nM). Summed up:
as §1

In test [12] the test system is PPARg:RXRa IVT, anti-PPARg (NR concentration 270 nM, RXRa partner concentration 90 nM). In short, it runs like this:
as §1

Test [13] has as its system PPARg DBDmut:RXRa IVT, anti-PPARg (DBD mutation: PPARg1 K132A/R137A, NR concentration 270 nM, RXRa partner concentration 90 nM). In short, it runs like this: as §1
The test system of test [14] is PPARg DBDmut IVT, anti-PPARg (DBD mutation: PPARg1 K132A/R137A, NR concentration 270 nM). Summed up:
as §1

In test [15] the test system is PPARg homodimer (NR concentration 180 nM). Summed up: as §1
Test [16] deals with PXR:RXRa (NR concentration 270 nM, RXRa partner concentration 90 nM). In short, it runs like this: as §1
The test system of test [17] is PXR homodimer (NR concentration 270 nM). In short, it runs like this: as §1
The test system of test [18] is RARa:RXR (NR concentration 270 nM, RXRa partner concentration 90 nM). In short, it runs like this:
as §1

Test [19] concerns RARa homodimer (NR concentration 270 nM). Summed up:
as §1

Test [20] deals with RARb:RXRa (NR concentration 270 nM, RXRa partner concentration 90 nM). Summed up: as §1

CATACAGGGGCAGCTAGGCCAGAGTAGGGACGGC: the PBM binding z-score in test [1] was -0.362; in test [2], -0.459; in test [3] it was -0.661; in test [4], -0.557; in test [5], -0.608; in test [6], -0.483. The PBM binding z-score in test [7] was 0.23; in [8], -0.457; in test [9] it was -0.311; in [10] it was -0.744; in test [11], -0.41; in [12], 0.399. Moreover, the PBM binding z-score in [13] is -0.422; in test [14] it was -0.72; in test [15], -0.555; in test [16], -0.802; in test [17] it was -0.878; in test [18], -0.828. Further, the PBM binding z-score in test [19] was 0.188; in test [20] it was 1.17.
For the sequence TCTTGTAGATCAGCAGGTTAAGAAGGCTGGCCAA, the PBM binding z-score was 0.433 in test [1]; 0.344 in test [2]; -0.0872 in [3]; 0.367 in test [4]; -0.714 in [5]; 0.674 in test [6]. Besides, the PBM binding z-score in test [7] is -0.387; in [8], 1.6; in [9], 2.59; in test [10], 2.41; in test [11], 1.84; in test [12] it was 0.182. Also, the PBM binding z-score in test [13] was -0.501; in test [14], -0.862; in test [15] it was 0.413; in [16], 0.183; in test [17], -0.311; in test [18] it was 0.64. Also, the PBM binding z-score was -0.641 in [19] and 0.214 in test [20].
As to CGAACGAGGGCATGAGTTAATAGCAAATGCCGAT, the PBM binding z-score was 0.396 in [1]; 0.206 in [2]; -0.633 in test [3]; 0.117 in test [4]; -0.921 in [5]; 1.49 in test [6]. Further, the PBM binding z-score in [7] stood at 1.64; in test [8], 1.98; in [9], 0.666; in test [10] it was 1.58; in test [11] it was 2.98; in [12], 2.1. For the same sequence, the PBM binding z-score in [13] was -0.0604; in [14], 0.0299; in test [15], -0.39; in test [16], 0.548; in test [17], 0.0291; in test [18] it was 0.254. Further, the PBM binding z-score in [19] was -0.352; in [20] it was 1.89.
In the case of ATCGAAAGGGCGACGAGGTGAGTATACACCGTTT, the PBM binding z-score was 0.314 in test [1]; 0.222 in test [2]; -0.247 in test [3]; 0.0783 in test [4]; -0.352 in [5]; 0.902 in test [6]. For the same sequence, the PBM binding z-score in [7] is 0.873; in test [8] it was 0.152; in test [9] it was 0.164; in test [10], -0.136; in test [11], -0.129; in test [12] it was 0.9. The PBM binding z-score stood at 0.582 in test [13]; 0.302 in [14]; 0.304 in test [15]; 0.264 in test [16]; 0.172 in [17]; 0.542 in test [18]. For the same sequence, the PBM binding z-score in [19] came to 0.176; in test [20], 1.74.
TCTTGTAGATCAAGCAGGTGAAGAAAGCCTGAGT: the PBM binding z-score in test [1] is 0.239; in test [2], 0.182; in test [3] it was -0.332; in test [4], -0.145; in test [5] it was -0.467; in test [6], 0.527. The PBM binding z-score in test [7] was -0.404; in [8], 1.19; in test [9] it was 2.61; in [10], 2.07; in test [11], 1.7; in [12], 0.945. Moreover, the PBM binding z-score in test [13] is 0.265; in test [14], -0.33; in [15] it was -0.0595; in test [16] it was 0.043; in test [17], -0.139; in test [18] it was 0.061. The PBM binding z-score in test [19] is -0.384; in test [20], -0.159.
In the case of AGAATGAGGTTACGAAAGATCAGGGAAACGCTTG, the PBM binding z-score in test [1] is 2.59; in [2] it was 4.99; in test [3], -0.188; in [4], 2.46; in test [5], -0.578; in test [6], 3.68. Moreover, the PBM binding z-score in test [7] came out at 2.95; in [8], 2.84; in test [9], 1.04; in test [10], 2.02; in [11], 4.25; in test [12], 3.64. Moreover, the PBM binding z-score is 0.808 in test [13]; 0.386 in test [14]; 0.0598 in test [15]; 1.44 in test [16]; -0.57 in [17]; 2.32 in test [18]. Also, the PBM binding z-score in test [19] is -0.313; in [20], 2.21.
On to AGAATGAGGTTAAAATCAGGGAAACAGAATACAT, for which the PBM binding z-score in test [1] was 2.65; in test [2] it was 2.59; in test [3], 0.234; in [4] it was 2.08; in test [5], 0.345; in test [6] it was 3.69. The PBM binding z-score in [7] came out at 2.3; in test [8] it was 2.46; in test [9] it was 0.879; in test [10], 1.7; in [11], 2.34; in [12] it was 2.5. The PBM binding z-score in test [13] came out at 0.82; in test [14], 1.18; in [15] it was 0.858; in test [16], 1.17; in [17], 0.655; in test [18], 1.9. The values for the PBM binding z-score in [19] and in [20] were 0.961 and 1.59, respectively.
